Here are results for 14 molecules from the supplement of paper PMC7724964.

Assay in all cases: phage ELISA signal ratio (GST-PRM binding over GST background); higher = stronger binding of peptide-phage to the PRM
In test [1] the target is KPNB1 1-876 IBN_N+Arm (domain begin residue: 1, domain end residue: 876), Q14974. In short, it runs like this: (§1)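 Approximately 48 individual clones from selection rounds 4 and 5 were tested by phage ELISA, and those scoring positive were sequenced. They came from five rounds of selecting an M13 phage library of randomized, cysteine-free, glycine-flanked hexadecapeptides on the gene-8 major coat protein against human peptide recognition domains fused to the C-terminus of glutathione S-transferase (GST) in 96-well plates. Each figure in the table is the ELISA signal on the GST-domain fusion relative to the signal on GST alone.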

Test [2] concerns the target KDM6A 1-520 TPR_8 (domain begin residue: 1, domain end residue: 520), O15550. The gist of the method:
as §1

For test [3], the target named is HSPA9 438-651 HSP70 (domain begin residue: 438, domain end residue: 651), P38646. In short, it runs like this:
as §1

In test [4] the target is KMT2C 995-1055 PHD (domain begin residue: 995, domain end residue: 1055). The gist of the method:
as §1

The target in test [5] is T1, LBR 1-67 LBR_tudor (domain begin residue: 1, domain end residue: 67), Q14739.
T1 chain: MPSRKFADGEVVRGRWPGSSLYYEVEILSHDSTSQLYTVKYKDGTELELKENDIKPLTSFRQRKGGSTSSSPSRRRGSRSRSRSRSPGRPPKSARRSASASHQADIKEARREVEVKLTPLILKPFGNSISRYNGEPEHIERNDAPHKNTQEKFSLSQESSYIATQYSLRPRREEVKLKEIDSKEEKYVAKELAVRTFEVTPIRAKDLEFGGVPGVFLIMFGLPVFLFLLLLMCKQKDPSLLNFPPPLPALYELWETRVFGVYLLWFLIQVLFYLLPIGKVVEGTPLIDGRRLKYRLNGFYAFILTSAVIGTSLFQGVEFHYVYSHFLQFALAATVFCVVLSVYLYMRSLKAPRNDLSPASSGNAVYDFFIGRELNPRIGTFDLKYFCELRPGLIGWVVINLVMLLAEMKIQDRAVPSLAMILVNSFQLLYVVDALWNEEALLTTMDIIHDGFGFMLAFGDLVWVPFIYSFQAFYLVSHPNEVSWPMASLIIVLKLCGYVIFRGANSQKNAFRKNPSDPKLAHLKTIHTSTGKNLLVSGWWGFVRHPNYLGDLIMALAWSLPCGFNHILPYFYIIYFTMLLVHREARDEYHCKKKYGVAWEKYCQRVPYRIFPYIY
In short, it runs like this: as §1

Test [6] has as its target T2, KAT8 2-458 Tudor-knot+MOZ_SAS (domain begin residue: 2, domain end residue: 458), Q9H7Z6.
T2 chain: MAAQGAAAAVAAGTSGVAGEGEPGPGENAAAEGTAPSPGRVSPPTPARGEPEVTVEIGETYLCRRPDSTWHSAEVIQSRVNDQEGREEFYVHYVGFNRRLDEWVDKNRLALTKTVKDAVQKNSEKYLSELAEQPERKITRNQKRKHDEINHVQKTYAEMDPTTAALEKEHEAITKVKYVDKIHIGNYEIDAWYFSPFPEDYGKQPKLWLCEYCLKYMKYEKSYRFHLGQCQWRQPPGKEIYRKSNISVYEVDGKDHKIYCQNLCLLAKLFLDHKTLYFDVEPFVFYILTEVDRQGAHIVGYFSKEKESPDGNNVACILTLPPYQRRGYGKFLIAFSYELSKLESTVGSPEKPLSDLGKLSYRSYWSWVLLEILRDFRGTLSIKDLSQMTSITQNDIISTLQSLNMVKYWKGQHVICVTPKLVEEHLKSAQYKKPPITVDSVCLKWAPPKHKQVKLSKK
In short, it runs like this:
as §1

The target in test [7] is T3, TDRD1 261-449 TUDOR (domain begin residue: 261, domain end residue: 449), Q9BXT4.
T3 chain: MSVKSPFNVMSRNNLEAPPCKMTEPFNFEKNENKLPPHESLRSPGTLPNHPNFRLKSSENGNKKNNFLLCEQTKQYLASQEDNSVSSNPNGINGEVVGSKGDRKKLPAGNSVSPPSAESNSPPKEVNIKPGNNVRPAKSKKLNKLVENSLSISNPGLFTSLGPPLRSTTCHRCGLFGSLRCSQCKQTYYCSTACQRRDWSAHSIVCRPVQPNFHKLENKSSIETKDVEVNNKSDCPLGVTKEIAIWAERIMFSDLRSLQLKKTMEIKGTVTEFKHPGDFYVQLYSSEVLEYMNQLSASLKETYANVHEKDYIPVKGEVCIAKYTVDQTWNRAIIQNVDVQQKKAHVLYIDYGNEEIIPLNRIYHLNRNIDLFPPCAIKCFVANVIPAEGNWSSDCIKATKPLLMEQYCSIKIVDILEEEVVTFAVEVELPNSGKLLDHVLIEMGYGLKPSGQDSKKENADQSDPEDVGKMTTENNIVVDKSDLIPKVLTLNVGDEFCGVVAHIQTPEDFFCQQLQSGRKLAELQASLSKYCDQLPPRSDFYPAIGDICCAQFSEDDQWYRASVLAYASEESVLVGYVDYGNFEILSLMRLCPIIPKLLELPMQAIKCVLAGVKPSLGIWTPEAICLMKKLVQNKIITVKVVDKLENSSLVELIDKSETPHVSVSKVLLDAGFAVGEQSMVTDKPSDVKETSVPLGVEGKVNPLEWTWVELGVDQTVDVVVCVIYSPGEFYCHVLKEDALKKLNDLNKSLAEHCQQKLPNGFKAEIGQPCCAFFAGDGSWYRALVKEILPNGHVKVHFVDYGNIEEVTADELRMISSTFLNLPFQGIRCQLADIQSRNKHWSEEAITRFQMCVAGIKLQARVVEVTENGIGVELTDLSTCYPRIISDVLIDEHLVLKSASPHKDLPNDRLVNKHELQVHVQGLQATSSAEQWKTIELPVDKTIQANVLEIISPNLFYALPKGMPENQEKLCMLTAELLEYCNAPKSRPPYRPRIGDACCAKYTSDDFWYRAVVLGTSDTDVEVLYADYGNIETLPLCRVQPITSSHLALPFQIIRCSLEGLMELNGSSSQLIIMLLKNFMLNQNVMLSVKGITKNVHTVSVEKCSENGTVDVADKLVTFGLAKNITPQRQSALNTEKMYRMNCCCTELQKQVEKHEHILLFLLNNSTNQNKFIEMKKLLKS
In short, it runs like this: as §1

Test [8] has as its target T4, LRP5 340-601 Ldl_recept_b (domain begin residue: 340, domain end residue: 601), O75197.
T4 chain: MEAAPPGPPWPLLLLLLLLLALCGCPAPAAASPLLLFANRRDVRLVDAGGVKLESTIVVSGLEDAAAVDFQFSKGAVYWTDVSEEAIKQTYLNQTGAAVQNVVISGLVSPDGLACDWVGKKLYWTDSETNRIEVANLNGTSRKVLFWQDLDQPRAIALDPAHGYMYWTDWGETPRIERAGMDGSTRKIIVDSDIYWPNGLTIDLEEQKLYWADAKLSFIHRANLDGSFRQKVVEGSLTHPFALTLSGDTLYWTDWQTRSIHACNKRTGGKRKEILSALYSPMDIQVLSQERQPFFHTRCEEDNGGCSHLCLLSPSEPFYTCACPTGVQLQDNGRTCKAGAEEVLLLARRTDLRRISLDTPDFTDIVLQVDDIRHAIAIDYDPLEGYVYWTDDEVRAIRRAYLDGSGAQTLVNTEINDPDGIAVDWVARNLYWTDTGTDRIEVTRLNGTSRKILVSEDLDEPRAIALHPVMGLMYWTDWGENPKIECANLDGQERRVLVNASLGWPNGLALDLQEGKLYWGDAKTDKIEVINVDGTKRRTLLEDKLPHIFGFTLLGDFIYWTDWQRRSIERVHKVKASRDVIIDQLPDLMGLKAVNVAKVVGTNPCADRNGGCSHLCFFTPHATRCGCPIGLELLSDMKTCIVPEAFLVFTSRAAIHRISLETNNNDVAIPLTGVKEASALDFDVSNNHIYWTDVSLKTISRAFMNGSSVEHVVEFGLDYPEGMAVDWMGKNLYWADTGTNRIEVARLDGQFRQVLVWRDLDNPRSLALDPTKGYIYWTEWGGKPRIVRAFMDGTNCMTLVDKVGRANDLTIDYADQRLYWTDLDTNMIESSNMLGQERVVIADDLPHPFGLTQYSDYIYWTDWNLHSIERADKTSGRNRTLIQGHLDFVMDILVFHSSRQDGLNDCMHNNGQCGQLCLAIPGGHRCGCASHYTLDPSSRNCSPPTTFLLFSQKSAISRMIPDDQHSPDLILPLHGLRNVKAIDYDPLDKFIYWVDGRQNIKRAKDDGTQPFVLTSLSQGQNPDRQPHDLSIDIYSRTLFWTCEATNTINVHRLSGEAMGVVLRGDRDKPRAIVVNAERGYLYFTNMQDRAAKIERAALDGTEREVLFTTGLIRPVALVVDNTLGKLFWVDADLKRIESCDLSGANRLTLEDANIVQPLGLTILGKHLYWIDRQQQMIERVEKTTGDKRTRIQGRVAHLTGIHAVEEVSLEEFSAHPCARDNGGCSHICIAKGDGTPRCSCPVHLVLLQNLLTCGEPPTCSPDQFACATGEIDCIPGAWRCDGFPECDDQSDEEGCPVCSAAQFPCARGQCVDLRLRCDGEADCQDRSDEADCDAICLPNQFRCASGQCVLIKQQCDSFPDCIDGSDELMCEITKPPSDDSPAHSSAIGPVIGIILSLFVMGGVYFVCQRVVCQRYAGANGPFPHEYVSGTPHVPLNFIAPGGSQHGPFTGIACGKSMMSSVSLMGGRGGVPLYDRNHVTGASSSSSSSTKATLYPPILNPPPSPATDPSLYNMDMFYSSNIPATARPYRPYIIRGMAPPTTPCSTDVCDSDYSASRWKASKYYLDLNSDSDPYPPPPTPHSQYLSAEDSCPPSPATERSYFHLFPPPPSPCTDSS
In short, it runs like this:
as §1

For test [9], the target named is KARS 71-214 tRNA_anti-codon (domain begin residue: 71, domain end residue: 214), Q15046. The gist of the method: as §1
KARS 71-214 tRNA_anti-codon (domain begin residue: 71, domain end residue: 214), Q15046, sequence (Q15046 whole entry, looked up, tested part not stated): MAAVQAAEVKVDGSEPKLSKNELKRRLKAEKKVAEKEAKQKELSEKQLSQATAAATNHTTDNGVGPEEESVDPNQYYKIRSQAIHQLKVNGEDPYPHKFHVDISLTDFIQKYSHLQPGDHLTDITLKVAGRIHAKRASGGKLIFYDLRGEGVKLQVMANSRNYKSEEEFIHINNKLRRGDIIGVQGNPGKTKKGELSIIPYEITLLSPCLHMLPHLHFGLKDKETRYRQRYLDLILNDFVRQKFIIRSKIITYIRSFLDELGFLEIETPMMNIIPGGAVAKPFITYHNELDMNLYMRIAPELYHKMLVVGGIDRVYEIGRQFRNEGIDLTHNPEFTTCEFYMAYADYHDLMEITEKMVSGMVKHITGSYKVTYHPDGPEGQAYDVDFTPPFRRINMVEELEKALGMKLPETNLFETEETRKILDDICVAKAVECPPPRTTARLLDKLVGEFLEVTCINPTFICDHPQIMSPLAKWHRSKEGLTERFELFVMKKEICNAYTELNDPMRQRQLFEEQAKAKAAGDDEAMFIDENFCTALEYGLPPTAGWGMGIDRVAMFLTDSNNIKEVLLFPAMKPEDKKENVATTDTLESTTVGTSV

KDM6A 1-520 TPR_8 (domain begin residue: 1, domain end residue: 520), O15550, sequence (O15550 whole entry): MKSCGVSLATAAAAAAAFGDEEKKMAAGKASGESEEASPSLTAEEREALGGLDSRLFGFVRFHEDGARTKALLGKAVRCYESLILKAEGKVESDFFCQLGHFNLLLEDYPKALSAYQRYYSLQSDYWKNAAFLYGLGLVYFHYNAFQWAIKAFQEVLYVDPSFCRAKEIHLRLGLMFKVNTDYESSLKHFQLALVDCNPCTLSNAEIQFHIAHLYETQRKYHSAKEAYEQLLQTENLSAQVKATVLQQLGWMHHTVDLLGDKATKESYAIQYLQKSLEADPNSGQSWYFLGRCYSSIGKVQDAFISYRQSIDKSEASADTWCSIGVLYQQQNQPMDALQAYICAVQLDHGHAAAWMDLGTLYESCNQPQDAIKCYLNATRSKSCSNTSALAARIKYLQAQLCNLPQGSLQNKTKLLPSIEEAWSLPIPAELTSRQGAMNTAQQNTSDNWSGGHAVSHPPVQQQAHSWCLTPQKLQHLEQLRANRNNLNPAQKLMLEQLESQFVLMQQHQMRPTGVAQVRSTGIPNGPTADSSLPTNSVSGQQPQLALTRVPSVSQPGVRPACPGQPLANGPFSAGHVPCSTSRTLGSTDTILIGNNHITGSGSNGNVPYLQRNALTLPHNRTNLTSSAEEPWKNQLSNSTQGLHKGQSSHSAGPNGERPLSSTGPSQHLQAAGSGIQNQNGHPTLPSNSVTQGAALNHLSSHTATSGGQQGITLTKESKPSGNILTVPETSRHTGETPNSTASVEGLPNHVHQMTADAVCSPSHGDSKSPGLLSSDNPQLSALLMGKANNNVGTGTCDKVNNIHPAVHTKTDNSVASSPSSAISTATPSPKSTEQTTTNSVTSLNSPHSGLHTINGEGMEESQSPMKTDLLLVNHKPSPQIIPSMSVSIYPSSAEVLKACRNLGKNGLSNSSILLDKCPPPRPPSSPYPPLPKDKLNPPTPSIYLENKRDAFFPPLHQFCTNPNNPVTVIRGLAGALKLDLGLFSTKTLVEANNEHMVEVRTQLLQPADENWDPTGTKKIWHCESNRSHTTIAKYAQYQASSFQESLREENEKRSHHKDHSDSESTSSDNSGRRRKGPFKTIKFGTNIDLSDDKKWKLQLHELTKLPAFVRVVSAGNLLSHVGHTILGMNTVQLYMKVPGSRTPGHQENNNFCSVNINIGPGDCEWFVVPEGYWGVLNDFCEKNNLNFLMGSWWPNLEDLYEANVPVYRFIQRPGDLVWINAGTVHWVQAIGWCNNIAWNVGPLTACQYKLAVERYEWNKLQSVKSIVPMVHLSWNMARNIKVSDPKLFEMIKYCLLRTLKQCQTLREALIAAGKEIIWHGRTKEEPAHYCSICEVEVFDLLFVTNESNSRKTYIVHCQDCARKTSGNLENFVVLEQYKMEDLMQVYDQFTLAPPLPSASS
KPNB1 1-876 IBN_N+Arm (domain begin residue: 1, domain end residue: 876), Q14974, sequence (Q14974 whole entry, the tested form may be a part): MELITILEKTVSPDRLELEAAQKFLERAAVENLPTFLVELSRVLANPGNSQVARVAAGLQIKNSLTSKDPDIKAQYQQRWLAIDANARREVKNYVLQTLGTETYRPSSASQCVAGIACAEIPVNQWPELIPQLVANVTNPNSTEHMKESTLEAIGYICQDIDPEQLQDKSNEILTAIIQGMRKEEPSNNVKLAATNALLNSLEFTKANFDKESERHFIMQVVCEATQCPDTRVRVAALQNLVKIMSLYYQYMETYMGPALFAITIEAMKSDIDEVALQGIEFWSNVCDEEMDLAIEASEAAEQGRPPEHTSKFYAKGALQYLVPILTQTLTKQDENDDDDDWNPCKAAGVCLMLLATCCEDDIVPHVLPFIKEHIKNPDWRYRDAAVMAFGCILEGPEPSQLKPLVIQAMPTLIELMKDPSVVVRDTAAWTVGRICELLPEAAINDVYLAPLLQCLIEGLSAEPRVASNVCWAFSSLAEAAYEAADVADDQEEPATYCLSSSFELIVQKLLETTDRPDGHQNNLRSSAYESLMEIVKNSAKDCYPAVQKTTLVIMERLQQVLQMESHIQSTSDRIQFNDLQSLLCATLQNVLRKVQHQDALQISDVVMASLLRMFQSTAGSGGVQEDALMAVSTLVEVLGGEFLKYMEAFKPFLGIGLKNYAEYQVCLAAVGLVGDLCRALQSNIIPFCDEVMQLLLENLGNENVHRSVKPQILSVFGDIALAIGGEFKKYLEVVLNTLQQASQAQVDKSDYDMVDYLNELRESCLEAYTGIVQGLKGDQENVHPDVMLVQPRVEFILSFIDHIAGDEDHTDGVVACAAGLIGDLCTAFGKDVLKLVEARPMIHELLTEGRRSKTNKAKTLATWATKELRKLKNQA
HSPA9 438-651 HSP70 (domain begin residue: 438, domain end residue: 651), P38646, sequence (P38646 whole entry): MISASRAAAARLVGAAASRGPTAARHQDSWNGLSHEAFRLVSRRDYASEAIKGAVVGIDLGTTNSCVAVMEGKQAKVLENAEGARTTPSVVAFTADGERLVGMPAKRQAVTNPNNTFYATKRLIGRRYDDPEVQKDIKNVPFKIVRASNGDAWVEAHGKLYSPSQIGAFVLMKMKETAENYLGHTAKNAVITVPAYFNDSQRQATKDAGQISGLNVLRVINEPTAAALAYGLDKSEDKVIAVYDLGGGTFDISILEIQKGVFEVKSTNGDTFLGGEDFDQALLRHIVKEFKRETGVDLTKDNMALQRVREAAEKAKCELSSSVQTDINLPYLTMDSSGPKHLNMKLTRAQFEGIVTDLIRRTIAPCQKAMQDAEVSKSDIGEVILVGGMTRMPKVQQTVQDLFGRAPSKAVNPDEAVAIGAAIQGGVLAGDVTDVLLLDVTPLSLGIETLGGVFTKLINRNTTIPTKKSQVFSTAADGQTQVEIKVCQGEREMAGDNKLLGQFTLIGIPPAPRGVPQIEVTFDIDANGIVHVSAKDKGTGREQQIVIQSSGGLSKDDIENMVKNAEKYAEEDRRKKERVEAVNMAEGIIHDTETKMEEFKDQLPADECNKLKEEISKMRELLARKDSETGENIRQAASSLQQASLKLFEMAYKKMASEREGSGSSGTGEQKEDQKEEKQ

PHEFQWALWPSGVFVF: in test [1], the “phage ELISA signal ratio” value was determined as 14.
As for PSEWENYMSVGDIFIF, the “phage ELISA signal ratio” value in test [1] stood at 16.9.
For the molecule HYMEMLYEQLAISQAI, the “phage ELISA signal ratio” value in [2] was 5.05.
For the molecule MDMIWDQILPDQFLSK, the “phage ELISA signal ratio” value in [2] came out at 6.37.
As to PTLLLWQQIDQVMMKK, the “phage ELISA signal ratio” value in test [3] was found to be 20.8.
As for LDWVSMFEDNSSQFSV, the “phage ELISA signal ratio” value in [1] is 17.2.
With YHWDNLLEPTIQTYMG, the “phage ELISA signal ratio” value in test [2] was 7.69.
Regarding VKTPVEDWKYLTFYYI, in test [4], the “phage ELISA signal ratio” value worked out at 6.07.
For QQQKHPNFALHYHQDQ, the “phage ELISA signal ratio” value in test [5] stood at 6.64.
For the molecule LDWMSMFDDYSSLFSV, in test [1], the “phage ELISA signal ratio” value came out at 16.8.
On the same count and under the same terms, as for YDFGPFMGVGAPSFQF, the figure is 9.88.
For YIDHMYDVVMYEEIEW, the “phage ELISA signal ratio” value was 3.94 in test [6] and 8.98 in [7].
On to EWSSNEWWDAYSAMTV, for which the “phage ELISA signal ratio” value in test [8] amounted to 7.31.
Take DWEWYQYFNAPQPVKG: in test [9], the “phage ELISA signal ratio” value was 25.1.
